DT40 TDP1 CPT: DT40-hTDP1 cell growth loss with CPT; chicken DT40 Tdp1-/-;hTDP1 cells + 20 nM CPT, ATP luminescence, 48 h; Potency, µM (highest dose often 46.2 µM), inactives show at the highest dose activity change, negative = growth inhibition, most hits filed as inhibitors; actives 12% (n = 420,000); AID 686979; also: potency is read from the fitted curve at half-maximal effect; nearly all actives have a fitted effect of over 55% in size
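Chicken DT40 Tdp1-/- cells stably complemented with human TDP1 were seeded at 400 cells/well in medium containing 20 nM camptothecin, exposed to pin-transferred compounds, and grown at 37 °C for at least 48 hr. Viability was read as ATP luminescence.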
HT1080NT lethal: kills 2HG-producing HT-1080-NT fibrosarcoma cells. Potency, µM (series often up to 46.1 µM), inactives show at the highest dose activity, negative = less viability, hits mostly cytotoxic. actives 1.6% (n = 360,000). HT-1080-NT fibrosarcoma viability, CellTiter-Glo ATP luminescence, 48 h;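 also: NT is the 2HG producing partner of a matched IDH1 knockdown line; potency is read from the fitted curve at half-maximal effect; 0% = DMSO-treated cells and -100% = media-only wells without cells; nearly all actives have a fitted effect of over 55% in size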
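HT-1080-NT; 750 cells/well; 5% FBS RPMI; 48 h compound, 37 degrees C; CellTiter-Glo luminescence; curve fitting and curve-class assignment.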
HT1080 IDH1KD tx: toxicity to HT-1080 IDH1 knockdown cells (counter line); Potency, µM (titrated, usually from 46.1 µM), inactives show top-dose activity, negative = toxicity, most hits filed as cytotoxic; HT-1080 IDH1 knockdown viability, ATP luminescence, 48 h; actives 2% (n = 360,000); AID 686971;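 also: potency is read from the fitted curve at half-maximal effect; 0% = DMSO wells and -100% = cell-free medium wells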
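CellTiter-Glo luminescence after 48 h compound exposure at 37 degrees C of IDH1-knockdown HT-1080 cells in 5% FBS RPMI. %Activity scaled between DMSO wells and cell-free media wells, with curves fitted and assigned curve classes.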
IL1B secr inh: inflammasome signaling inhibition, IL-1 beta readout | activity change, % at 57.5 µM | AID 743279 | THP-1 LPS/ATP IL-1B secretion, AlphaLISA, 16 h; active compounds read low | actives 4.7% (n = 360,000); in the data active = activity change below about -50%; inconclusive = mostly about -30% to -49%
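Secreted IL-1B measured by AlphaLISA bead assay after 16 h compound exposure of THP-1 cells; compounds (final up to 57.5 uM) added 1 h before LPS (250 ng/mL) and ATP (1.25 mM) stimulation; lower signal means less secretion.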
DT40 TDP1 no CPT: qHTS for Inhibitors of human tyrosyl-DNA phosphodiesterase 1 (TDP1): qHTS in cells in absence of CPT. DT40 Tdp1-/- hTDP1 cells, no CPT, ATP luminescence, 48 h. Potency, µM (highest dose often 46.2 µM), inactives show at the highest dose activity change, negative = growth inhibition, actives largely listed as inhibitors. actives 15% (n = 420,000). AID 686978, 2013; also: potency is read from the fitted curve at half-maximal effect; nearly all actives have a fitted effect of over 55% in size
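Luminescent ATP content (CellTiter-Glo) served as the growth readout. Knockout chicken DT40 cells expressing human TDP1 were exposed to compounds without camptothecin for a minimum 48 hr at 37 °C.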
Starred values were filed as active, the others as inactive. Most compounds without a hit are left out; they make up all but 19% or so of the library. Unless noted, calls follow the shape of the dose curve; as a rule, active = well fitted curve in the direction sought with a large enough effect; inconclusive = small, poorly fitted or top-dose-only effect, or another doubt; inactive = no such curve, though single readings can be large; an effect the other way counts as inactive or inconclusive. Unless noted, % is scaled to controls: 0 for no effect and ±100 for the full control effect.

How did CN1c2ccccc2C(C)(C)C12CCCC(=O)N2 (stereo unspecified) do in these assays?
DT40 TDP1 CPT: 29µM*; HT1080NT lethal: -6%; HT1080 IDH1KD tx: 3%; IL1B secr inh: 18; DT40 TDP1 no CPT: inconclusive

How did CN(C)[C@@H]1CCC[C@H]1OC(=O)C(c1ccccc1)c1ccccc1 do in these assays?
DT40 TDP1 CPT: -23%; HT1080NT lethal: 0%; HT1080 IDH1KD tx: 0%; IL1B secr inh: -6; DT40 TDP1 no CPT: inconclusive

Results for COc1ccc(C)cc1NC(=O)CCN1CCN(c2ccccc2F)CC1 ?
DT40 TDP1 CPT: inconclusive; HT1080NT lethal: 20%; HT1080 IDH1KD tx: -8%; IL1B secr inh: 6; DT40 TDP1 no CPT: inconclusive

Results for COc1ccccc1N1CCN(C(=O)CCCCn2c(=O)[nH]c3ccsc3c2=O)CC1 ?
DT40 TDP1 CPT: inconclusive; HT1080NT lethal: 2%; HT1080 IDH1KD tx: 2%; IL1B secr inh: 0; DT40 TDP1 no CPT: 16µM*

What do the screens show for `COc1ccc(OC)c(-c2cc(C(=O)Nc3c(C)nn(Cc4ccc(Cl)cc4)c3C)no2)c1`?
DT40 TDP1 CPT: inconclusive; HT1080NT lethal: -14%; HT1080 IDH1KD tx: inconclusive; IL1B secr inh: -63*; DT40 TDP1 no CPT: 21µM*

What do the screens show for `COc1ccc2c(c1)N(C[C@H](C)CN(C)C)c1ccccc1S2`?
DT40 TDP1 CPT: inconclusive; HT1080NT lethal: 23µM*; HT1080 IDH1KD tx: 21µM*; IL1B secr inh: inconclusive; DT40 TDP1 no CPT: inconclusive

Results for CCOc1ccc(CN2CCc3nc(Nc4ccc(OC)cc4OC)ncc3C2)cc1 ?
DT40 TDP1 CPT: 21µM*; DT40 TDP1 no CPT: inconclusive

What do the screens show for `CCOc1cccc2sc(N(CCCN(C)C)C(=O)c3ccc(S(=O)(=O)N4CCc5ccccc5C4)cc3)nc12`?
DT40 TDP1 CPT: inconclusive; HT1080NT lethal: -18%; HT1080 IDH1KD tx: -5%; IL1B secr inh: inconclusive; DT40 TDP1 no CPT: inconclusive

Results for CC(Sc1nc2ccccc2[nH]1)C(=O)NC1CCCCC1C (stereo unspecified) ?
DT40 TDP1 CPT: -18%; HT1080NT lethal: -14%; HT1080 IDH1KD tx: -19%; IL1B secr inh: -4; DT40 TDP1 no CPT: -17%

What do the screens show for `COc1ccc(OC)c(NC(=O)COC(=O)CCCN=C2NS(=O)(=O)c3ccccc32)c1`?
DT40 TDP1 CPT: -19%; HT1080NT lethal: -9%; HT1080 IDH1KD tx: 0%; IL1B secr inh: 18; DT40 TDP1 no CPT: -1%

How did O=C(NC1CCCCC1)N1CCc2ccccc2C1 do in these assays?
DT40 TDP1 CPT: -11%; HT1080NT lethal: -3%; HT1080 IDH1KD tx: -4%; IL1B secr inh: -79*; DT40 TDP1 no CPT: -18%

What do the screens show for `CCCNC(=O)Cn1ncc2c3ccccc3n(CCC)c2c1=O`?
DT40 TDP1 CPT: inconclusive; DT40 TDP1 no CPT: 15µM*

How did COc1cccc(C(C)(O)c2nc(-c3ccc(OC)nc3)cs2)c1 (stereo unspecified) do in these assays?
DT40 TDP1 CPT: inconclusive; HT1080NT lethal: inconclusive; HT1080 IDH1KD tx: inconclusive; IL1B secr inh: 10; DT40 TDP1 no CPT: inconclusive

What do the screens show for `CCN(CC(=O)Nc1ccc(OC)cc1)C(=O)CSCC(=O)Nc1ccc(C)cc1`?
DT40 TDP1 CPT: 5%; HT1080NT lethal: -3%; HT1080 IDH1KD tx: 1%; IL1B secr inh: 13; DT40 TDP1 no CPT: 3%

What do the screens show for `C[C@H](NC(=O)C1CCN(S(=O)(=O)c2ccccc2)CC1)C(=O)NCc1ccco1`?
DT40 TDP1 CPT: -13%; HT1080NT lethal: -6%; HT1080 IDH1KD tx: 3%; IL1B secr inh: -27; DT40 TDP1 no CPT: 24%

Screening results from PubChem.
